PubChem BioAssay (NCI)
The panel holds about 83,000 compounds, 20% with a hit somewhere; the sample as a whole holds those more often.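 A percent growth of 40 corresponds to 60% growth inhibition; 0 means no net growth; -100 means all cells died. Active threshold: below 10.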 Activity calls are given as the source filed them.

Experiments:
Assay in all cases: NCI-60 one-dose screen, 48 h (100 = growth as untreated, 0 = no growth, -100 = all killed)
Settings in all cases: 10 µM unless noted
MOLT-4 leukemia = test system: MOLT-4 leukemia
SR leukemia = test system: SR leukemia
RPMI-8226 leukemia = test system: RPMI-8226 leukemia
OVCAR-5 ovarian = test system: OVCAR-5 ovarian
OVCAR-4 ovarian = test system: OVCAR-4 ovarian
SK-OV-3 ovarian = test system: SK-OV-3 ovarian
IGROV1 ovarian = test system: IGROV1 ovarian
OVCAR-3 ovarian = test system: OVCAR-3 ovarian
HS 578T breast = test system: HS 578T breast
NCI/ADR-RES ovarian = test system: NCI/ADR-RES ovarian
T-47D breast = test system: T-47D breast
BT-549 breast = test system: BT-549 breast
MDA-MB-435 melanoma = test system: MDA-MB-435 melanoma
SW-620 colon = test system: SW-620 colon
MCF7 breast = test system: MCF7 breast
HCT-116 colon = test system: HCT-116 colon
HCC-2998 colon = test system: HCC-2998 colon
KM12 colon = test system: KM12 colon
OVCAR-8 ovarian = test system: OVCAR-8 ovarian

Measured: growth

C/C(=N/OC(=O)N(C)C)c1ccc(Cl)c(Cl)c1
inactive: MOLT-4 leukemia 86.3% | SR leukemia 74.5% | RPMI-8226 leukemia 89% | OVCAR-5 ovarian 100% | OVCAR-4 ovarian 119% | SK-OV-3 ovarian 116% | IGROV1 ovarian 105% | OVCAR-3 ovarian 113% | HS 578T breast 116% | NCI/ADR-RES ovarian 106% | T-47D breast 95.6% | BT-549 breast 125% | MDA-MB-435 melanoma 106% | SW-620 colon 115% | MCF7 breast 97.3% | HCT-116 colon 107% | HCC-2998 colon 109% | KM12 colon 109%

CC1=C2[C@H]3OC(=O)[C@@H](C)[C@@H]3CC[C@@]2(C)C=CC1=O
inactive: MOLT-4 leukemia 104% | SR leukemia 114% | RPMI-8226 leukemia 91% | OVCAR-8 ovarian 116% | OVCAR-5 ovarian 90.7% | OVCAR-3 ovarian 129% | HS 578T breast 108% | NCI/ADR-RES ovarian 13.8% | T-47D breast 109% | MDA-MB-435 melanoma 115% | SW-620 colon 108% | MCF7 breast 103% | HCT-116 colon 118% | KM12 colon 105%

Cc1c(C)c(N)c(C)c(C)c1N
inactive: MOLT-4 leukemia 84.1% | SR leukemia 69.5% | RPMI-8226 leukemia 98.7% | OVCAR-5 ovarian 85.1% | OVCAR-4 ovarian 75.6% | IGROV1 ovarian 80.7% | OVCAR-3 ovarian 115% | HS 578T breast 114% | NCI/ADR-RES ovarian 96.1% | T-47D breast 92.6% | BT-549 breast 104% | MDA-MB-435 melanoma 107% | MCF7 breast 46.5% | HCT-116 colon 59.3% | HCC-2998 colon 106% | KM12 colon 98.4%

COc1cc2c(cc1OC)-c1c3c(cc4c1[C@@H](C2)N(C)CC4)OCO3
inactive: MOLT-4 leukemia 11.9% | SR leukemia 17.2% | RPMI-8226 leukemia 23.9% | OVCAR-5 ovarian 42.5% | OVCAR-4 ovarian 44.2% | SK-OV-3 ovarian 66.5% | OVCAR-3 ovarian 76.1% | HS 578T breast 80.4% | NCI/ADR-RES ovarian 43.5% | T-47D breast 57.4% | BT-549 breast 55.8% | MDA-MB-435 melanoma 51.8% | MCF7 breast 22.9% | HCT-116 colon 16.1% | KM12 colon 41.4%
active: HCC-2998 colon -3.7%

COC[C@H]1OC(=O)c2coc3c2[C@@]1(C)C1=C(C3=O)[C@@H]2CCC(=O)[C@@]2(C)C[C@H]1OC(C)=O
active: OVCAR-5 ovarian -41.3% | IGROV1 ovarian -28% | T-47D breast -2.63%
inactive: MOLT-4 leukemia 42.2% | SR leukemia 12.1% | RPMI-8226 leukemia 58.8% | OVCAR-4 ovarian 53.2% | SK-OV-3 ovarian 39.9% | OVCAR-3 ovarian 41.7% | NCI/ADR-RES ovarian 52.5% | BT-549 breast 26.3% | MDA-MB-435 melanoma 60.3% | SW-620 colon 53.4% | MCF7 breast 21.5% | HCT-116 colon 45.7% | KM12 colon 51.2%

O=C1C=C(N2CC2)c2ccccc2C1=O
inactive: RPMI-8226 leukemia 40.5% | OVCAR-5 ovarian 123% | OVCAR-4 ovarian 96.1% | SK-OV-3 ovarian 76% | IGROV1 ovarian 70.7% | OVCAR-3 ovarian 83.3% | HS 578T breast 107% | NCI/ADR-RES ovarian 62.7% | T-47D breast 75.5% | BT-549 breast 71.5% | SW-620 colon 68.4% | MCF7 breast 41.5% | HCT-116 colon 63.4% | HCC-2998 colon 94% | KM12 colon 81.9%
active: MOLT-4 leukemia 5.2% | SR leukemia 0.0144% | MDA-MB-435 melanoma -78.8%

CCCCOC(N)=O
inactive: MOLT-4 leukemia 96.8% | SR leukemia 96.1% | RPMI-8226 leukemia 114% | OVCAR-5 ovarian 110% | OVCAR-4 ovarian 106% | SK-OV-3 ovarian 100% | IGROV1 ovarian 113% | OVCAR-3 ovarian 109% | HS 578T breast 110% | NCI/ADR-RES ovarian 106% | MDA-MB-435 melanoma 110% | MCF7 breast 114% | HCT-116 colon 98.4% | KM12 colon 106%

O=[N+]([O-])c1ccc(OCc2ccc(S(=O)(=O)F)c(Cl)c2)c(Cl)c1
inactive: MOLT-4 leukemia 68.2% | SR leukemia 87.5% | RPMI-8226 leukemia 97.8% | OVCAR-5 ovarian 99% | OVCAR-4 ovarian 102% | SK-OV-3 ovarian 107% | OVCAR-3 ovarian 112% | HS 578T breast 95.4% | NCI/ADR-RES ovarian 102% | T-47D breast 97% | BT-549 breast 91.6% | MDA-MB-435 melanoma 113% | SW-620 colon 98.8% | MCF7 breast 92.8% | HCT-116 colon 90.1% | HCC-2998 colon 105% | KM12 colon 113%
